# Screening data deposited in PubChem by National Center for Advancing Translational Sciences (NCATS).
# An excerpt weighted towards active compounds, which were near 6.2% of everything screened.
# FMDV antiviral: blocks foot and mouth disease virus | FMDV antiviral cell-based qHTS | Potency, µM (series often up to 57.9 µM), for inactives: top-dose activity change, negative = inhibition, actives largely listed as inhibitors | hit rate 1.2% among 410,000 | AID 1159524; calls by dose curve; tested in HEK293T cells; note: read-out not given here; potency is the fitted concentration of half-maximal effect; nearly all actives have a fitted effect of over 45% in size
# HCMV inh: blocks human cytomegalovirus replication | activity change, negative = inhibition, % at 57.5 µM | hit rate 4.5% among 410,000 | HFF cells, HCMV-luciferase reporter, 72 h; stronger effect = lower value | AID 1259415; in the data active = activity change below about -60%; inconclusive = no clear call, values can overlap the other calls; inactive = above about -39%
#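 Luciferase read-out from HCMV-luciferase-infected HFFs (MOI 1 PFU/cell) 72 h post infection at 37C; compounds added after 16 h cell attachment; activity normalized between buffer-only basal and Salinomycin (10uM) inhibitor controls.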
# MARV entry inh: inhibitors of Marburg virus binding or cell entry; Marburg virus pseudotyped entry inhibition, cell reporter; Potency, µM (highest dose often 37.8 µM), for inactives: top-dose activity change, negative = inhibition, most hits filed as inhibitors; hit rate 1.8% among 300,000; AID 540276; calls by dose curve; tested in HEK293 cells; note: potency is the fitted concentration of half-maximal effect
# LASV entry inh: blocks Lassa virus binding to or entry into cells; Potency, µM (highest dose often 37.9 µM), for inactives: at the highest dose activity change, negative = inhibition, actives largely listed as inhibitors; hit rate 1.2% among 300,000; Lassa virus pseudotype entry inhibition, cell reporter; calls by dose curve; tested in HEK293 cells; note: potency is the fitted concentration of half-maximal effect; nearly all actives have a fitted effect of over 50% in size
# Starred values were filed as active, the others as inactive; ? = inconclusive; . = no result given; [ ] = another dose, or the depositor's remark. % is set by controls: 0 for no effect and ±100 for the full control effect.
SMILES,FMDV antiviral,HCMV inh,MARV entry inh,LASV entry inh
O=C(CC(NCc1cccnc1)C(=O)O)Nc1ccc(F)cc1 (stereo not given),-9%,-38,-8%[46.1 µM],-1%[46.1 µM]
COCCCNC(=O)c1ccc2c3c(onc13)-c1ccccc1C2=O,-104%,.,?,?
C=CCn1c(C)cc(C(=O)CSc2nc3ccccc3[nH]2)c1C,-85%,-92*,?,4.6µM*
CCCCCCN(C(=O)CCCCCN1C(=O)NC(c2ccc(-c3ccccc3)cc2)C(C(=O)OCc2ccccc2)=C1C)C(C(=O)NCCCC)c1ccc(OCC(=O)OC)c(C(=O)OC)c1 (stereo not given),.,-3,.,.
NC(=O)[C@H]1CC2(CC(c3cccc(NC(=O)CC(c4ccccc4)c4ccccc4)c3)=NO2)CN1C(=O)CC(c1ccccc1)c1ccccc1 (stereo not given in full),-14%,-33,.,.
CCCCn1nc(NC(=O)c2cccs2)c2cc3ccccc3nc21,-12%,7,16µM*,?
CN1CCCCCC1C(=O)NCC1Cc2cc(-c3cnccn3)ccc2O1 (stereo not given),10%,.,.,.
CCCCCOc1ccc(/C=C/c2c([N+](=O)[O-])c(=O)n(C)c(=O)n2C)cc1,?,-94*,?,6%[46.1 µM]
O=C(C1CCCCC1)N1C[C@@H](n2cc(-c3ccc(F)cc3)nn2)[C@@H](O)C[C@@H]1c1ccccc1,.,.,.,-2%[46.1 µM]
CC[n+]1ccc(/C=C/c2ccc(N(C)C)cc2)c2ccccc21,18µM*,-99*,?,?
Cc1ccc([N+](=O)[O-])cc1N/C=C/C(=O)c1ccco1,.,-11,?,12µM*
Cc1ccc(CSc2nnc(SCC(=O)N/N=C/c3c(C)nn(-c4ccccc4)c3C)s2)cc1,0%,-9,?,8.2µM*
Cc1csc(Cn2c(CN(C)C)nc3ccccc3c2=O)n1,-2%,-1,8%,4%
Cc1cc2c(cc1Cl)N(C(=O)Nc1ccnc3ccccc13)CC2,.,.,?,-6%
COc1ccccc1Nc1ncc(C(=O)N2CCN(Cc3ccc(OC)c(OC)c3OC)CC2)c2ccccc12,-12%,10,?,13µM*
COC(=O)C1CCN(C(=O)COC(=O)c2ccc(=O)n(Cc3ccccc3)n2)CC1,-11%,5,17%,-19%
COC(=O)N1C(=O)[C@](c2ccccc2)(C2CCCCC2)N1C(=O)OC,-26%,54,.,.
Cn1c(=O)c2c(ncn2Cc2ccc(Cl)c(Cl)c2)n(C)c1=O,?,-70*,?,-15%
Cc1nccc(-c2ccc(-n3cnc4ccccc43)cc2)n1,20%,?,17%,3%
CC(C)(NS(=O)(=O)OCC(Cl)(Cl)Cl)c1ccccc1,11%,?,.,.
CCN(Cc1ccccc1)C(=O)Cn1c(=O)cc(C)c2c(C)nn(-c3cccc(F)c3)c21,-1%,-10,.,-3%[46.1 µM]
O=[N+]([O-])c1ccc2c(c1)S(=O)(=O)C=C2,32µM*,.,?,3.3µM*
CC(C)(C)OC(=O)N(CCc1ccccc1)Cc1ccccc1OCc1ccc(NC(=O)C2CCCC2)cc1,-1%,-15,.,.
CCc1nnc(NC(=O)CSc2nc(C)cc(C)c2C#N)s1,-9%,22,7.9µM*,?
COc1ccc(CN2CCCC(C(=O)c3ccc(Cl)cc3)C2)c(OC)c1 (stereo not given),-25%,19,?,?
SMILES,FMDV antiviral,HCMV inh,MARV entry inh,LASV entry inh
c1ccc(C2c3[nH]c4ccccc4c3CCN2Cc2cccn2-c2ccccn2)nc1 (stereo not given),-24%,10,.,.
CCOc1ccc(S(=O)(=O)Nc2cnc3ccccc3c2)cc1,-9%,-79*,-28%[46.1 µM],?
N=c1sccn1CC(=O)NCc1ccc(Cl)cc1Cl,15%,-35,13µM*,8%[46.1 µM]
Cc1nc2ccc(C(=O)N3CCc4c(cnc(C)c4CNC(=O)/C=C/c4cccs4)C3)cc2nc1C,4%,.,.,.
O=C(c1ccc2c(c1)OCO2)N1CCCCC1,-1%,.,.,.
COC1CCCC(c2nc(N)nc(SC)c2C#N)C1 (stereo not given),.,.,4%,.
O=C(Nc1cc(S(=O)(=O)N2CCCCC2)ccc1Cl)c1ccccc1NS(=O)(=O)c1ccc(F)cc1,-3%,.,?,3.5µM*
CC1C(=O)N(Cc2ccccc2F)c2ccccc2N1C(=O)c1c(F)cccc1F (stereo not given),35µM*,?,.,.
Cc1nnc(N2CCN(C(=O)Nc3cccc(C(F)(F)F)c3)CC2)c2nn(-c3ccccc3)c(C)c12,?,?,.,-17%[46.1 µM]
Cc1nnc(SCC(=O)N2CCC(c3noc4ccc(F)cc34)CC2)s1,-22%,-70*,5%,0%
Nc1nonc1-n1nnc(C(=O)N/N=C/c2c(F)cccc2Cl)c1-c1ccc2c(c1)OCO2,8%,0,.,.
